High-throughput results as filed in PubChem BioAssay.
ALOX12 inhib = inhibitors of human 12-lipoxygenase (ALOX12) | purified 12-hLO, xylenol orange hydroperoxide absorbance | Potency, µM (doses to about 57.1 µM), inactives show top-dose activity change, negative = inhibition, actives largely listed as inhibitors | AID 1452 | P18054 | 150,000 tested, 0.12% active; active means well fitted inhibition curve with a large enough effect; inconclusive means small, poorly fitted or top-dose-only effect; further: potency means the concentration at half of the fitted maximal effect; nearly all actives have a fitted effect of over 55% in size
Target sequence (P18054 whole entry, looked up): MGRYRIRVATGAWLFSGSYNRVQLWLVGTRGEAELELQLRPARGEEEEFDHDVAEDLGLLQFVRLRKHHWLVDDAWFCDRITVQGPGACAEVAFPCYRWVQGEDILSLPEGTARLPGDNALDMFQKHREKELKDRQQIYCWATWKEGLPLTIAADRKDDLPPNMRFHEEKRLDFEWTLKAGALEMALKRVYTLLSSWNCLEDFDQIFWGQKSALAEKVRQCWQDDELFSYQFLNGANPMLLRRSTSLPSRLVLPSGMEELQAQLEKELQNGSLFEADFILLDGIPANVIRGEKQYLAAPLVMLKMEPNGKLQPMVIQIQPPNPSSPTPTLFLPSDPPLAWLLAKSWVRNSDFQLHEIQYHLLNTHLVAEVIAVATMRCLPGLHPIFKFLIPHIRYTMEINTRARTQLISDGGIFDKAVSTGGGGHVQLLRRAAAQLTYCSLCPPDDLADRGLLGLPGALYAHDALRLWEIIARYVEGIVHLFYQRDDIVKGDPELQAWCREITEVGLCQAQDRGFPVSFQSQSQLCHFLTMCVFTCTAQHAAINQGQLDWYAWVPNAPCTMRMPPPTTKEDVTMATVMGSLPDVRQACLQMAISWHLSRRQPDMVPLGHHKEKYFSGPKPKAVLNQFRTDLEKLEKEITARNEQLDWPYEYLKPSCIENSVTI
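Hydroperoxide output read as Fe(III)-xylenol orange absorbance, 573-to-405 nm ratio, after 30 min reaction with 40 uM arachidonic acid. Enzyme: 150 nM purified human 12hLO, 15 min compound preincubation; 25 mM Hepes pH 7.0, room temperature.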
LMNA splice mod = modulators of lamin A splicing; HeLa LMNA splicing GFP/RFP minigene ratio, 48 h; AID 1487; Potency, µM (doses to about 46.1 µM), for inactives: top-dose ratio change, negative = inhibition, actives largely listed as inhibitors; 200,000 tested, 0.01% active; active means well fitted inhibition curve with a large enough effect in the signal ratio, with a control signal flat, not every such curve was filed as active; inconclusive means small, poorly fitted or top-dose-only effect, or effect the other way, or a change in a side signal; the % refers to the signal ratio; further: potency means the concentration at half of the fitted maximal effect
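S3 HeLa cells stably expressing lamin A-EGFP splicing minigene plus DsRed2, 600 cells/well, 48 h compound exposure at 37C. Laser-scanning cytometry; analysed as GFP (500-530 nm)/RFP (575-640 nm) total intensity ratio; 0.5% DMSO vehicle.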
HPGD inh = blocks human HPGD enzyme activity; Potency, µM, for the others: at the highest dose activity change, negative = inhibition, actives largely listed as inhibitors; purified HPGD, NADH fluorescence kinetic, PGE2 substrate; AID 894; 150,000 tested, 4.3% active; further: potency means the concentration at half of the fitted maximal effect
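20 nM HPGD preincubated 15 min at room temperature with compound in 50 mM Tris-HCl pH 8, 0.01% Tween 20. Started with 1 mM NAD+ and 30 uM prostaglandin E2; NADH fluorescence (360/450 nm) read 5 times over 30-s intervals, last minus first.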
PNC assembly inh = perinucleolar compartment assembly inhibition; PC3M PTB-GFP, PNC prevalence imaging, 16 h; stronger effect = lower value; activity change (PNC), negative = inhibition, % at 10 µM; 140,000 tested, 3.1% active; AID 2417;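 active means readout at or below -70, meaning at least 70% loss of cells showing the perinucleolar compartment, a nuclear body marking cancer cells; inconclusive means readout between -30 and a set limit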;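 further: plate controls were DMSO wells for no effect and camptothecin positive control wells for full effect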
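PC3M cells stably expressing PTB-GFP, 750–1000 cells/well, treated 16 h at 37 °C with compound (23 nl of library stock), in duplicate. After paraformaldehyde fixation and Hoechst stain, imaged at 20x; PNC prevalence scored by image analysis.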
ALDH1A1 inh = ALDH1A1 (human) enzyme inhibition; 220,000 tested, 7.3% active; Potency, µM (doses to about 75.3 µM), without a hit: at the highest dose activity, negative = inhibition, most hits filed as inhibitors; P00352; Purified ALDH1A1, NADH fluorescence, propionaldehyde substrate; AID 1030;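 further: potency means the concentration at half of the fitted maximal effect; plate controls were no enzyme wells and a reference inhibitor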
Starred values were filed as active, the others as inactive; u = inconclusive; x = not tested or not shown; [ ] = another dose, or the depositor's remark. An excerpt weighted towards active compounds, which were near 10% of everything screened. Unless noted, the call rests on the fitted dose curve; in most records, active means well fitted inhibition curve with a large enough effect (not every such curve was filed as active); inconclusive means small, poorly fitted or top-dose-only effect, or another doubt; inactive means no such curve, though single readings can be large or run the other way. Unless noted, on the % scale 0 is the no-effect control and ±100 the full control effect.

SMILES	ALOX12 inhib	LMNA splice mod	HPGD inh	PNC assembly inh	ALDH1A1 inh
C[C@H](O)C(=O)Nc1c(I)c(C(=O)NC(CO)CO)c(I)c(C(=O)NC(CO)CO)c1I	-0.1%[25.6 µM]	u	-9.0%	x	1.7%[20.9 µM]
CCCC(=O)Nc1ccc(Oc2ccc(NC(=O)CCC)cc2)cc1	1.1%	-2.3%	-9.3%	-100.0*	2.3%
CC(N=Cc1cccc(O)c1O)c1ccccc1 (stereo not drawn)	u	u	2.82µM*	-0.4	u
Cc1nnc(NC(=O)CC(CN(C)S(=O)(=O)c2ccccc2)c2ccccc2)s1 (stereo not drawn)	-3.9%	-5.5%	-0.7%	u	u
O=[N+]([O-])c1ccc(N=Cc2ccc(Br)c([N+](=O)[O-])c2)cc1	2.6%	-16.9%	-16.9%	15.0	7.94µM*
Cc1noc(C)c1CSc1nc2ccccc2c(=O)n1-c1ccccc1	-7.9%	-5.5%	4.3%	10.2	4.47µM*
Cc1cc(Nc2ccccc2N2CCOCC2)n2ncnc2n1	-3.4%	-4.4%	17.8µM*	-11.7	4.2%
C/C=C/c1ccc(OCCCCOc2c(OC)cccc2OC)c(OC)c1	9.8%	-9.4%	u	43.0	-7.7%
FC(F)(F)c1ccccc1NC(=S)Nc1cccc2cnccc12	x	6.9%[46 µM]	x	x	25.1µM*
COc1ccccc1C(CCN(Cc1cccs1)C(C)=O)c1ccco1 (stereo not drawn)	-22.6%	-2.1%	x	31.4	8.91µM*
COc1cc(NC(=O)c2c(C)oc3ncnc(N4CCCCC4)c23)cc(OC)c1	x	-1.2%[46 µM]	x	x	x
O=C(NCC1CCCO1)c1sc(=S)n2c1[nH]c(=O)c1ccc(C(=O)N3CCCCC3)cc12 (stereo not drawn)	-15.7%	u	0.447µM*	-22.0	u
CCCN1C(=O)C(Cc2nc3ccccc3c(=O)n2-c2ccccc2)c2ccccc21 (stereo not drawn)	-1.2%	4.8%	-1.7%	41.7	8.91µM*
O=C(CN1CCN(CC(=O)Nc2ccccc2C(F)(F)F)CC1)Nc1ccccc1F	0.4%	-15.5%	-7.7%	u	25.1µM*
CCN1CCN(CCCNC(=O)c2cn(CCOC)c(=O)c3c2c2ccccc2n3C)CC1	0.1%	-1.9%	u	-100.8*	u
CC(C)Oc1cccc(-c2nnc(SCC(=O)Nc3ccc4c(c3)OCCO4)n2N)c1	3.0%	-3.1%	-11.8%	-7.7	12.6µM*
COCCNc1nc(C)nc2c1nc(-c1ccccc1)n2C1CCN(Cc2ccccc2)C1 (stereo not drawn)	-2.1%	x	u	x	u
COc1ccc(CCNC(=O)CSc2nnnn2C)cc1OC	x	u	x	x	5.9%
CC(NC(=O)C1CCCO1)c1ccccc1 (stereo not drawn)	4.6%	1.9%	17.8µM*	-24.4	5.4%
O=C(COC(=O)C1CCN(S(=O)(=O)c2cccc3cccnc23)CC1)c1ccc([N+](=O)[O-])cc1	8.0%	-1.8%	-6.0%	-26.5	6.31µM*
O=C(/C=C/c1cn(CC(O)CN2CCCCC2)c2ccccc12)c1cccs1 (stereo not drawn)	-7.1%	u	-18.6%	u	14.1µM*
CCc1c(C)sc2nc3c(C(=O)N4CCOCC4)cc(C(=O)c4cc(F)ccc4O)cn3c(=O)c12	x	-10.0%[46 µM]	x	x	u
O=C(NCc1nnc2c3ccccc3c(-c3ccccc3)nn12)c1ccc(Cl)cc1	-1.6%	u	-6.3%	-110.8*	6.6%
CC(=O)N=Cc1c(C)c(C#N)c(=O)n(C)c1O	x	-10.8%[46 µM]	x	x	-3.3%
COc1ccc(S(=O)(=O)N(CC(=O)Nc2cccc(C)c2)c2ccc(C)cc2)cc1OC	x	4.2%[46 µM]	x	x	x
SMILES	ALOX12 inhib	LMNA splice mod	HPGD inh	PNC assembly inh	ALDH1A1 inh
CCN(CC)C(=O)CSc1ncnc2c1nnn2-c1ccc(OC)cc1	2.5%	6.1%	-15.4%	-0.4	3.98µM*
O=C(C1CCC(Cn2c(=O)c3sccc3n(Cc3cccc(F)c3)c2=O)CC1)N1CCOCC1 (stereo not drawn)	x	9.4%[46 µM]	x	x	x
CC(C)(C)OC(=O)N1CCC(c2c(C(=O)NCc3cccs3)cnn2-c2cccc(F)c2)CC1	x	-29.1%[46 µM]	x	x	x
O=C(OCC1CO1)C1CCCCC1C(=O)OCC1CO1 (stereo not drawn)	2.1%	x	1.2%	x	6.9%
Cc1ccc(C)c(NC(=O)CSc2nc3c(c(=O)n2C)SC(C)C3)c1 (stereo not drawn)	2.3%	-2.6%	-16.8%	-20.0	-8.0%
CN(CC(=O)N1CCCCC1)S(=O)(=O)c1cccc2cccnc12	-3.5%	u	15.8µM*	13.3	u
CCc1ccccc1NC(=O)CCn1cccn1	x	6.3%[46 µM]	x	x	x
O=C(CSc1ccccc1)Nc1ccc(S(=O)(=O)NCC2CCCO2)cc1 (stereo not drawn)	-3.4%	-8.4%	u	u	22.4µM*
CNC1=CN=C(c2ccccc2)c2cc(Cl)ccc2N1	-1.4%[0.00818 µM]	x	-11.2%	x	11.8%
Cn1c(CN2CCCC(C(=O)c3ccc4c(c3)OCO4)C2)nc2ccccc21 (stereo not drawn)	x	x	x	x	28.2µM*
S=c1nc(-c2cc(Cl)ccc2Cl)[nH][nH]1	x	-5.9%[46 µM]	x	x	6.31µM*
COc1cccc(CNC(=O)c2nc(Cn3nc(C)c(Br)c3C)no2)c1	x	3.4%[46 µM]	x	x	x
Cc1ccc(S(=O)(=O)N/N=C/c2ccc(OS(=O)(=O)c3ccc(C)c([N+](=O)[O-])c3)cc2)cc1	-16.7%	u	-27.3%	u	5.01µM*
C=C(C)Cn1c(SCC(=O)N/N=C/c2c(O)ccc3ccccc23)nc2ccccc2c1=O	4.7%	u	-21.2%	-121.5*	5.1%
O=C1CCC[C@@H](C2=CCCCC2=O)C1	x	x	x	x	10.6%[13.5 µM]
COC(=O)C1=C(C)N(Cc2ccc(OC)cc2)C(=O)C1	-3.3%	-6.6%	-19.6%	24.3	2.7%
Cc1ccc(C(C)C)c(OCc2ccc(-c3nnco3)cc2)c1	-14.0%	u	10µM*	42.1	-12.2%
CCC(CC)COC(=O)C(C#N)c1nc2ccccc2nc1N1CCOCC1 (stereo not drawn)	-15.4%	u	-27.9%	u	10µM*
Clc1ccccc1-c1nnc2sc(C3COc4ccccc4O3)nn12 (stereo not drawn)	-3.8%	u	20µM*	u	7.08µM*
Cc1ccc(NC(=O)c2cc(S(=O)(=O)c3ccccc3)ccc2Cl)cc1	-13.6%	u	-11.7%	21.2	10µM*
O=C(COc1ccccc1Cl)OCc1cc(=O)n2nc(C3CC3)sc2n1	x	-5.8%[46 µM]	x	x	x
CCn1c(CNC(=O)c2ccc(OC)cc2)nnc1SCC(=O)c1ccccc1	2.5%	-5.3%	-16.4%	9.6	12.6µM*
Cc1ccc(S(=O)(=O)N2CCN(CC(=O)N(CC(C)C)c3c(N)n(CC(C)C)c(=O)[nH]c3=O)CC2)c(C)c1	-6.3%	-9.6%	-7.5%	-97.6*	-17.5%
CC(=O)NC(Nc1c(C)n(C)n(-c2ccccc2)c1=O)C(Cl)(Cl)Cl (stereo not drawn)	x	20.6%[46 µM]	x	x	11.5%
CC1CN(C(=O)c2cc(S(=O)(=O)N3CCCC3)c(Cl)cc2Cl)CC(C)O1 (stereo not drawn)	3.0%	-19.0%	-5.6%	u	-17.9%
NC(=O)CCN1CCCCC1	x	x	x	x	3.5%
CCCCN1C2=C(C(=O)CC(C)(C)C2)C(c2ccccc2)C2=C1c1ccccc1C2=O (stereo not drawn)	-10.0%	10.6%	-10.1%	28.9	u
